The values below come from PubChem BioAssay (NCATS).

Records with an inconclusive call do not appear. Unmarked numbers belong to inactive results. Active and inactive are the calls of the source. Calls follow the shape of the dose curve; as a rule, active = well fitted inhibition curve with a large enough effect; inconclusive = small, poorly fitted or top-dose-only effect; inactive = flat fitted curve, though single readings scatter.

One assay deals with CRL-7250. The assay can be described thus: Cytotoxic Profiling of Annotated Libraries Using Quantitative High-Throughput Screening (AID 1296008). Also: potency is read from the fitted curve at half-maximal effect. As to max response: % is scaled to controls: 0 for no effect and ±100 for the full control effect. To be noted: Five cell lines viability, CellTiter-Glo ATP luminescence, 48-72 h; max response: stronger effect = lower value. Put shortly:
(§1)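 Compounds were pin-transferred onto cells and incubated 48 or 72 hr at 37 degree Celsius, 95% humidity. CellTiter-Glo was added, plates sat 10 min at room temperature, then ATP-coupled luminescence was imaged as the viability read-out.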

The test system of the next assay is HEK293. The description is as above. To be noted: Five cell lines viability, CellTiter-Glo ATP luminescence, 48-72 h; max response: stronger effect = lower value. The procedure, abridged: as §1
(ATP-based viability assays read luminescence as a measure of living cells.)

For assay [1], the system named is HaCat. Described as above. To be noted: Five cell lines viability, CellTiter-Glo ATP luminescence, 48-72 h; max response: stronger effect = lower value. Put shortly:
as §1

The next assay relates to KB-3-1. The description is as above. The following applies: Five cell lines viability, CellTiter-Glo ATP luminescence, 48-72 h; max response: stronger effect = lower value. The procedure, abridged:
as §1

A further assay has as its system NIH3T3. The description is as above. The following applies: Five cell lines viability, CellTiter-Glo ATP luminescence, 48-72 h; max response: stronger effect = lower value. The procedure, abridged:
as §1

For assay [2], the system named is HACAT. In words: qHTS assay to identify novel small-molecules to repurpose for Merkel cell carcinoma treatment (AID 1296009). To be noted: MCC and control cell lines, CellTiter-Glo viability, 72 h; at 44.8 µM (top of the series) unless noted. The procedure, abridged:
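qHTS format: cells treated with library compounds in DMSO across 8 (NPC) or 11 (MIPE) concentrations. Readout after 72 hr at 37 degree celsius was CellTiter-Glo luminescence.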
Also: nearly all actives have a fitted effect of over 60% in size.

Regarding `C=C[C@H]1[C@H](O[C@@H]2O[C@H](CO)[C@@H](O)[C@H](O)[C@H]2O)OC=C(C(=O)OC)[C@H]1CCO`, the max response in the assay with CRL-7250 was -6.38%; with HEK293 it was 2.87%; in the assay on KB-3-1, 5.52%; with NIH3T3, -6.64%. Further, the call in the assay with HaCat [1] and in the assay with HACAT [2] was inactive.

For `CNc1nc(Nc2cn(C(C)(C)C#N)nc2C)ncc1C(F)(F)F`, the max response in the assay on CRL-7250 is 0.355%; with HEK293 it was -5.29%; in the assay on KB-3-1 it was 6.02%; in the assay with NIH3T3 it was -4.77%. In addition, the molecule was called inactive in the assay on HaCat [1] and in the assay with HACAT [2].

For `CC(C)c1c(NC(=O)Nc2ccc(Cl)cc2)c(=O)n(-c2ccccc2)n1C`, the max response with CRL-7250 was -6%; in the assay on HEK293, -5.54%; with KB-3-1, -6.5%; with NIH3T3, -1.6%. The molecule was called inactive in the assay with HaCat [1] and in the assay on HACAT [2].

As to `O=C(OC1C=C(CO)C2C(OC3OC(CO)C(O)C(O)C3O)OC=CC12O)c1ccc(O)cc1` (stereo not drawn), the max response with CRL-7250 was 4.89%; with HEK293, -1.34%; in the assay on KB-3-1 it was 1.12%; with NIH3T3, -4.5%. Also, the outcome in the assay with HaCat [1] was inactive. For the same molecule, the outcome with HACAT [2] is “inactive [at 17.4 µM]”.

On to `C[C@]12CC[C@@H]3c4ccc(O)cc4CC[C@H]3[C@@H]1C[C@@H](O[C@@H]1O[C@H](C(=O)O)[C@@H](O)[C@H](O)[C@H]1O)[C@@H]2O`, for which the max response in the assay on CRL-7250 is 2.29%; with HEK293, -7.39%; with KB-3-1, 4.13%; in the assay with NIH3T3, -7.98%. Moreover, the outcome with HaCat [1] and in the assay with HACAT [2] was inactive.

Take `C=C1C[C@]23C[C@H]1CC[C@H]2[C@]1(C)CC[C@H](O)[C@@](C)(C(=O)O)[C@H]1[C@@H]3C(=O)O`: the max response in the assay with CRL-7250 is -9.09%; in the assay with HEK293, 0.167%; in the assay on KB-3-1, -2.4%; in the assay with NIH3T3, 2.39%. Also, the call in the assay on HaCat [1] and in the assay with HACAT [2] was inactive.

In the case of `OCC(O)C(c1c[nH]c2ccccc12)c1c[nH]c2ccccc12` (stereo not drawn), the result in the assay with CRL-7250, in the assay on HaCat [1], with KB-3-1 and in the assay with HACAT [2] was inactive. The figures for the max response with HEK293 and with NIH3T3 were -8.71% and 1.42%, respectively.

For `C=CC(C)(O)CC/C=C(\C)COC1O[C@H](CO)[C@@H](O)[C@H](O)[C@H]1O` (stereo partly drawn), the max response in the assay on CRL-7250 is -13.2%; with HEK293 it was 0.0631%; with KB-3-1, 1.01%; in the assay with NIH3T3, 3.77%. The outcome with HaCat [1] and in the assay on HACAT [2] was inactive.

On to `COC(=O)C1=COC(OC2OC(CO)C(O)C(O)C2O)C2C(COC(=O)/C=C/c3ccc(O)c(O)c3)C(O)C(O)C12` (stereo not drawn), for which the molecule was classed as inactive in the assay with CRL-7250, with HaCat [1] and with KB-3-1. Also, the max response is 0.488% with HEK293 and 2.28% in the assay on NIH3T3. Also, the outcome with HACAT [2] is “inactive [at 17.4 µM]”.

Consider `Cc1ncc(NC(=O)c2ccc(CN3CCN(C)CC3)c(C(F)(F)F)c2)cc1Nc1nccc(-c2cccnc2)n1`, for which the max response with CRL-7250 is -2.29%; in the assay with KB-3-1 it was 8.35%; in the assay with NIH3T3, 1.55%. Besides, the Potency in the assay with HEK293 is 16.4 µM (active). Besides, the molecule was called inactive with HaCat [1] and with HACAT [2].

Regarding `CC(C)N(CCCNC(=O)Nc1ccc(C(C)(C)C)cc1)C[C@H]1O[C@@H](n2ccc3c(N)ncnc32)[C@H](O)[C@@H]1O`, the max response was 1.45% with CRL-7250, -23.8% in the assay on HEK293, -3.09% in the assay with KB-3-1 and -13.2% in the assay with NIH3T3. Also, the outcome with HaCat [1] and with HACAT [2] was inactive.

For `Fc1ccccc1-c1nc2ccn(Cc3ccc(-c4ccc(C(F)(F)F)cc4C(F)(F)F)nn3)cc-2n1`, the max response with CRL-7250 is 1.68%; in the assay on HEK293 it was -5.52%; with KB-3-1 it was -0.729%; in the assay on NIH3T3, -4.04%. The molecule was classed as inactive in the assay with HaCat [1] and in the assay with HACAT [2].

For `CCC(C)C(C(=O)O)N1Cc2c(OCC=C(C)C)c(C)c(OC)c(C(=O)O)c2C1=O` (stereo not drawn), the results for the max response in the assay on CRL-7250, in the assay on HEK293 and in the assay with NIH3T3 were 0.564%, -3.21% and -10.1%, respectively. Besides, the outcome in the assay on HaCat [1] and with KB-3-1 was inactive. The outcome with HACAT [2] is “inactive [at 17.4 µM]”.

As for `CC(=O)OC(C)C(C)(O)C(=O)O[C@@H]1CC[C@]2(C)CC(=O)C(=C(C)C)C[C@H]2[C@]1(C)OC(C)=O` (stereo partly drawn), the max response in the assay with CRL-7250 was -0.377%; with HEK293, 0.4%; in the assay with KB-3-1, 6.09%; with NIH3T3, -1.04%. Besides, in the assay on HaCat [1], the outcome was inactive. Moreover, the outcome in the assay with HACAT [2] is “inactive [at 17.4 µM]”.

As to `CC(C)CC(=O)NCCn1cc(C(=O)O)c(=O)cc1C(O)c1ccccc1` (stereo not drawn), the molecule was classed as inactive in the assay with CRL-7250, in the assay with HaCat [1], in the assay on KB-3-1 and with HACAT [2]. In addition, the max response in the assay with HEK293 was -11.3%; in the assay with NIH3T3, 3.17%.

On to `C[C@@H]1O[C@@H](O[C@H]2[C@@H]3C=CO[C@@H](O[C@@H]4O[C@H](CO)[C@@H](O)[C@H](O)[C@H]4O)[C@@H]3[C@@]3(CO)O[C@@H]23)[C@H](O)[C@H](OC(=O)/C=C/c2ccc(O)cc2)[C@H]1OC(=O)/C=C/c1ccc(O)cc1`, for which the max response with CRL-7250 was 4.25%; in the assay on HEK293 it was -0.28%; in the assay with KB-3-1, 2.65%; in the assay with NIH3T3 it was -10.1%. For the same molecule, the call in the assay on HaCat [1] was inactive. For the same molecule, in the assay with HACAT [2], the outcome is “inactive [at 17.4 µM]”.

As to `COC(=O)C1=CO[C@@H](O[C@@H]2O[C@H](CO)[C@@H](O)[C@H](O)[C@H]2O)C2C1CC(O)C2C` (stereo partly drawn), the results for the max response in the assay with CRL-7250, with HEK293 and with NIH3T3 were -13.7%, 0.336% and -5.32%, respectively. The molecule was classed as inactive in the assay with HaCat [1], with KB-3-1 and with HACAT [2].

In the case of `CC1=C2CC(C)(C)CC2C(O)C2=C(C1)C(=O)OC2O` (stereo not drawn), the molecule was classed as inactive in the assay with CRL-7250, with HaCat [1], in the assay with KB-3-1 and in the assay with HACAT [2]. Moreover, the max response with HEK293 is 4.01%; with NIH3T3, -6.57%.
